Results: PubChem BioAssay
Measured potencies and affinities stand elsewhere. Results filed as inconclusive are left out. The source made the active and inactive calls. Unless noted, the rule behind the calls is not given here.

Key:
[1] = cytotoxicity in PAX8-dependent RMG-1 cells, dose response, cell-based, cherry-pick (AID 687029;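 active = signal drop whose fitted half-maximal concentration is at most twice the top valid dose, in every test run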;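 note: cells exposed to compound for 96 hours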)
[2] = cytotoxicity in IOSE-T80 ovarian epithelial cells, dose response, selectivity assay for PAX8 inhibitor project, cell-based, cherry-pick (AID 687032;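 active = fitted half-maximal concentration for viability loss no higher than twice the top valid dose, in every repeat run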;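 note: cells exposed to compound for 96 h before reading; 0% = neutral control wells and -100% = 2 µM mitoxantrone kill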)
[3] = inhibitors of CMV-promoter luciferase reporter, dose response, counter-screen for Pax8 inhibitor project, cell-based, HEK293, luminescence, dry powder (AID 743020;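 active = signal-lowering compounds whose fitted half-maximal concentration is at or below twice the top tested dose in every run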;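 note: HEK293 cells stably expressing the CMV luciferase reporter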)
[4] = non-specific cell cytotoxicity, dose response, cytotoxicity control for PAX8 inhibitor project, plate reader, dry powder samples (AID 743021)
[5] = IGROV1 ovarian cancer cell cytotoxicity, dose response, PAX8 inhibitor project, plate reader, dry powder samples (AID 743043);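 note: more negative means fewer viable cells or more cytotoxicity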
[6] = IOSE-T80 ovarian epithelial cell cytotoxicity, dose response, cytotoxicity control for PAX8 inhibitor project, plate reader, dry powder samples (AID 743045);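 note: 0% = neutral control median and -100% = positive control median; more negative values mean more cell killing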
[7] = A2780 ovarian cancer cell cytotoxicity, dose response, cytotoxicity control, plate reader, dry powder samples (AID 743046);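 note: 0% = neutral control wells and -100% = cytotoxic reference compound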
[8] = cytotoxicity in OVCAR8 ovarian cancer cells, dose response, PAX8 project, cell-based, plate reader, dry powder samples (AID 743197)
[9] = NIH:OVCAR-3 ovarian cancer cell cytotoxicity, dose response, PAX8 inhibitor project, plate reader, dry powder samples (AID 743044); conditions: max activity: at 35 µM, hits give low values unless noted

Measured: max activity

C[C@@H]1CN([C@@H](C)CO)C(=O)Cc2cc(NC(=O)Nc3ccc(C(F)(F)F)cc3)ccc2O[C@H]1CN(C)C(=O)NC1CCCCC1
not listed: [9]
inactive: all other assays above

C[C@@H]1CCCCO[C@H](CN(C)Cc2ccccc2)[C@H](C)CN([C@@H](C)CO)C(=O)c2cc(NC(=O)Nc3ccc(C(F)(F)F)cc3)ccc2O1
not listed: [6] | [9]
inactive: all other assays above

C[C@@H]1CN([C@H](C)CO)C(=O)c2cccc(NC(=O)Nc3cccc4ccccc34)c2O[C@H]1CN(C)C(=O)Nc1ccc(C(F)(F)F)cc1
not listed: [9]
inactive: all other assays above

COc1ccccc1S(=O)(=O)N1CC[C@H]2[C@@H](CO)N(C)c3ccc(-c4ccc(C#N)cc4)cc3[C@H]21
not listed: [7] | [9]
inactive: all other assays above

COc1cccc(S(=O)(=O)N2CCCCN3[C@@H](CO)[C@@H](c4ccc(C#CCC(C)C)cc4)[C@@H]3C2)c1
not listed: [9]
inactive: all other assays above

COCC(=O)N1CCCCN2[C@H](C1)[C@@H](c1ccc(-c3ccc(C)cc3)cc1)[C@@H]2CO
not listed: [9]
inactive: all other assays above

Cc1cccc(S(=O)(=O)N2CC[C@@H]3[C@H]2c2cc(C4=CCCCC4)ccc2N[C@@H]3CO)c1
inactive: [1] | [2] | [3] | [4] | [9] 9.72% [at 4.2 µM, hits give low values] | [6]

C[C@H]1CN([C@@H](C)CO)C(=O)c2c(c3ccccc3n2C)-c2ccccc2CO[C@@H]1CN(C)S(=O)(=O)c1ccsc1
not listed: [7] | [9]
inactive: all other assays above

COc1ccc(C#Cc2ccc([C@@H]3[C@H](CO)N4CCCCN(C(=O)Nc5ccc(F)cc5)C[C@@H]34)cc2)cc1
inactive: [1] | [2] | [3] | [4] | [9] -123% [at 30 µM, hits give low values] | [6]

CC(C)(C)S(=O)N1Cc2cc(C(=O)NCCCN3CCOCC3)nc(-c3cccc(C#CCC4CCCC4)c3)c2[C@@H]1CCO (some centres not stated)
not listed: [7] | [9]
inactive: all other assays above

C[C@H](CO)N1C[C@H](C)[C@@H](CN(C)Cc2ccc(C(F)(F)F)cc2)OCCCC[C@H](C)Oc2ccc(NC(=O)Cc3ccccc3)cc2C1=O
not listed: [9]
inactive: all other assays above

Cc1ccc(S(=O)(=O)Nc2ccc3c(c2)C(=O)N([C@H](C)CO)C[C@@H](C)[C@@H](CN(C)Cc2ccc4c(c2)OCO4)OCCCC[C@@H](C)O3)cc1
not listed: [7] | [9]
inactive: all other assays above

O=S(=O)(c1ccccc1F)N1CC[C@H]2[C@H](CO)Nc3ccc(C4=CCCCC4)cc3[C@H]21
not listed: [6] | [8] | [9]
inactive: all other assays above

CC(C)NC(=O)N(C)C[C@H]1OCCCC[C@H](C)Oc2ccc(NC(=O)Nc3ccc(C(F)(F)F)cc3)cc2C(=O)N([C@H](C)CO)C[C@@H]1C
not listed: [9]
inactive: all other assays above

C[C@H](CO)N1C[C@H](C)[C@H](CN(C)Cc2ccc(Cl)c(Cl)c2)OCCCC[C@H](C)Oc2ccc(NS(=O)(=O)c3ccc(F)cc3)cc2C1=O
not listed: [9]
inactive: all other assays above

C[C@@H]1CN([C@@H](C)CO)C(=O)c2cc(NS(=O)(=O)c3cccs3)ccc2O[C@@H](C)CCCCO[C@H]1CN(C)Cc1ccc(C(F)(F)F)cc1
not listed: [9]
inactive: all other assays above

O=C(C[C@@H]1CC[C@@H]2[C@H](COC[C@@H](O)CN2S(=O)(=O)c2cccc(Cl)c2)O1)Nc1ccc(-c2ccccc2)cc1
not listed: [9]
inactive: all other assays above

C[C@@H]1CN([C@H](C)CO)C(=O)c2cc(NC(=O)Nc3ccc(F)cc3)ccc2O[C@@H](C)CCCCO[C@H]1CN(C)C(=O)NC1CCCCC1
not listed: [9]
inactive: all other assays above

COc1ccc(CN(C)C[C@@H]2OCCCC[C@H](C)Oc3ccc(NC(=O)Nc4ccc(C(F)(F)F)cc4)cc3C(=O)N([C@H](C)CO)C[C@@H]2C)cc1
not listed: [9]
inactive: all other assays above

C[C@H]1CCCCO[C@@H](CN(C)Cc2ccc3c(c2)OCO3)[C@@H](C)CN([C@@H](C)CO)C(=O)c2cc(NC(=O)Nc3ccc(F)cc3)ccc2O1
not listed: [9]
inactive: all other assays above

Cc1ccc(-c2ccc([C@H]3[C@@H](CO)N4CCCCN(C(=O)Nc5cccc(F)c5)C[C@H]34)cc2)cc1
not listed: [7] | [9]
inactive: all other assays above

C[C@@H]1CCCCO[C@@H](CN(C)S(=O)(=O)c2ccc(Cl)cc2)[C@H](C)CN([C@@H](C)CO)C(=O)c2cc(N(C)C)ccc2O1
not listed: [9]
inactive: all other assays above

C[C@@H]1CN([C@H](C)CO)C(=O)c2cc(NS(=O)(=O)c3ccc(Cl)cc3)ccc2O[C@@H](C)CCCCO[C@@H]1CN(C)Cc1ccc(Cl)c(Cl)c1
not listed: [7] | [9]
inactive: all other assays above

C[C@H](O)C#Cc1ccc2c(c1)O[C@@H](CN(C)Cc1ccc(-c3ccccc3)cc1)[C@H](C)CN([C@H](C)CO)S2(=O)=O
not listed: [6] | [8] | [9]
inactive: all other assays above

C[C@@H]1CN([C@H](C)CO)S(=O)(=O)c2ccc(C#Cc3ccc(F)cc3)cc2O[C@H]1CN(C)C(=O)NC1CCCCC1
not listed: [9]
inactive: all other assays above

COc1ccc(S(=O)(=O)Nc2ccc3c(c2)C(=O)N([C@@H](C)CO)C[C@@H](C)[C@@H](CN(C)Cc2ccc(C(F)(F)F)cc2)OCCCC[C@@H](C)O3)cc1
not listed: [6] | [8] | [9]
inactive: all other assays above

C[C@@H]1CN([C@H](C)CO)C(=O)c2cc(NC(=O)Nc3ccc(C(F)(F)F)cc3)ccc2O[C@@H](C)CCCCO[C@H]1CN(C)S(=O)(=O)c1ccccc1
not listed: [9]
inactive: all other assays above

Cc1cccc(S(=O)(=O)N2CC[C@@H]3[C@H](CO)N(C)c4ccc(-c5ccc(C#N)cc5)cc4[C@@H]32)c1
not listed: [9]
inactive: all other assays above

C[C@@H]1CCCCO[C@H](CN(C)Cc2ccc(C(=O)Nc3ccccc3N)cc2)[C@@H](C)CN([C@@H](C)CO)C(=O)c2cc(NS(=O)(=O)c3ccc(Cl)cc3)ccc2O1
not listed: [6] | [8] | [9]
inactive: all other assays above

C[C@H]1CCCCO[C@H](CN(C)C(=O)Nc2ccc(C(F)(F)F)cc2)[C@@H](C)CN([C@@H](C)CO)C(=O)c2cc(NS(=O)(=O)c3ccccc3)ccc2O1
inactive: [1] | [2] | [3] | [4] | [9] -16.1% [at 8 µM, hits give low values] | [6] | [7]

CN(C[C@H]1N[C@@H](CO)[C@@H]1c1ccc(-c2cccc(F)c2)cc1)S(C)(=O)=O
inactive: [1] | [2] | [3] | [4] | [9] 23.7% [at 8 µM, hits give low values] | [6] | [7]

C[C@@H]1CCCCO[C@@H](CN(C)Cc2ccc(C(F)(F)F)cc2)[C@H](C)CN([C@H](C)CO)C(=O)c2cc(NC(=O)c3ccccc3)ccc2O1
inactive: [1] | [2] | [3] | [4] | [9] -25.3% | [6] | [8]

C[C@@H]1CN([C@@H](C)CO)C(=O)Cc2cc(NC(=O)C3CCCCC3)ccc2O[C@H]1CN(C)Cc1ccc(Cl)c(Cl)c1
inactive: [1] | [2] | [3] | [4] | [9] -14.6% [at 8 µM, hits give low values] | [6] | [7] | [8]
